# Measured values published in the supplement of paper PMC9262897, “Low-cost anti-mycobacterial drug discovery using engineered E. coli” (Nature Communications, 2022).
# Counter-ions that a name gives are not always drawn. ± gives the standard deviation of the averaged measurements.
# Key:
# Test in all cases: growth (OD600 after 10 h); higher = more growth (less inhibition)
# [1] = tested on: E. coli TESEC Alr+ wild-type control; details: compound 0.1 mM; raw OD600 reference: median of DMSO wells 0.241, cell-free background 0.041
# Method: (§1)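 TESEC Mtb Alr E. coli, or the Alr+ wild-type control, in 384-well plates with Prestwick library compounds at 0.1 mM and 1% DMSO, across arabinose induction levels of 1E3 to 1E7 nM. Growth is read as OD600 after 10 h at 37 °C in triplicate biological replicates.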
# [2] = tested on: E. coli TESEC Mtb Asd; details: compound 0.1 mM
# Method: (§2)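 TESEC E. coli strains in which the native enzyme is deleted and replaced by arabinose-inducible Mtb Asd, DapB, CysH or TrpD, each grown in its selective medium. Strains were screened against the Prestwick library at 0.1 mM and 1% DMSO in 384-well format at low and high arabinose induction. Growth is read as OD600 after 10 h in triplicate.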
# [3] = tested on: E. coli TESEC Alr+ wild-type control; details: compound 0.1 mM; raw OD600 reference: median of DMSO wells 0.49, cell-free background 0.052
# Method: (§3)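 TESEC Mtb Alr E. coli (ΔaraC ΔtolC ΔentC Δalr ΔdadX, arabinose-inducible Mtb Alr) or the Alr+ wild-type control strain, grown in defined M9-fructose medium without D-alanine in 96-well plates with Prestwick library compounds at 0.1 mM and 1% DMSO. Low Alr induction is 0.1 µM arabinose and high induction is 10 mM arabinose.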
# [4] = tested on: E. coli TESEC Mtb Alr; details: compound 0.1 mM
# Method: as §3
# [5] = tested on: E. coli TESEC Mtb Alr; details: compound 0.1 mM; remark: listed apart in the source
# Method: as §1
# [6] = tested on: E. coli TESEC Mtb DapB; details: compound 0.1 mM
# Method: as §2
# [7] = arabinose induction (level): High, raw OD600 reference: median of DMSO wells 0.331, cell-free background 0.041
# [8] = arabinose induction (level): Low, raw OD600 reference: median of DMSO wells 0.417, cell-free background 0.041
# [9] = arabinose 100 nM, raw OD600 reference: median of DMSO wells 0.413, cell-free background 0.052
# [10] = arabinose 10000000 nM, raw OD600 reference: median of DMSO wells […], cell-free background 0.052
# [11] = arabinose 1000 nM, raw OD600 reference: median of DMSO wells 0.294, cell-free background 0.041
# [12] = arabinose 10000 nM, raw OD600 reference: median of DMSO wells 0.264, cell-free background 0.041
# [13] = arabinose 100000 nM, raw OD600 reference: median of DMSO wells 0.201, cell-free background 0.041
# [14] = arabinose 1000000 nM, raw OD600 reference: median of DMSO wells 0.193, cell-free background 0.041
# [15] = arabinose 10000000 nM, raw OD600 reference: median of DMSO wells 0.146, cell-free background 0.041
# [16] = arabinose induction (level): High, raw OD600 reference: median of DMSO wells […], cell-free background 0.041
# [17] = arabinose induction (level): Low, raw OD600 reference: median of DMSO wells 0.227, cell-free background 0.041
SMILES,growth [1],"growth [2, 7]","growth [2, 8]",growth [3],"growth [4, 9]","growth [4, 10]","growth [5, 11]","growth [5, 12]","growth [5, 13]","growth [5, 14]","growth [5, 15]","growth [6, 16]","growth [6, 17]"
CC[C@@H](CO)NC(=O)[C@@H]1C=C2c3cccc4[nH]cc(c34)C[C@H]2N(C)C1 [Methylergometrine maleate],0.227 ± 0.0031,0.228 ± 0.051,0.267 ± 0.069,0.523 ± 0.018,0.4 ± 0.0081,0.359 ± 0.0099,,,,,,,
CN(C)[C@@H]1C(=O)C(C(N)=O)=C(O)[C@@]2(O)C(=O)C3=C(O)c4c(O)ccc(Cl)c4[C@@](C)(O)[C@H]3C[C@@H]12 [Chlortetracycline hydrochloride],0.03933 ± 0.00031,0.0499 ± 0.0023,0.0479 ± 0.00061,,0.0524 ± 0.00066,0.0506 ± 0.00035,0.0417 ± 0.0029,0.04 ± 0.00072,0.0444 ± 0.0038,0.0402 ± 0.0018,0.0405 ± 0.0011,,
CC(C)c1c(CN(C)C(C)Cc2ccccc2)n(C)n(-c2ccccc2)c1=O (stereo unspecified) [Famprofazone],0.219 ± 0.0093,0.425 ± 0.02,0.486 ± 0.087,,0.406 ± 0.0053,0.269 ± 0.0074,,,,,,0.202 ± 0.0043,0.236 ± 0.04
C[C@]12COC(=O)C[C@@H]1CC[C@@H]1[C@@H]2CC[C@@]2(C)[C@H]1CC[C@]2(C)O [Oxandrolone],0.157 ± 0.0027,0.148 ± 0.0058,0.319 ± 0.033,,0.42 ± 0.0079,0.246 ± 0.019,0.189 ± 0.0087,0.232 ± 0.0096,0.126 ± 0.0067,0.105 ± 0.005,0.12 ± 0.0015,,
C[N+]1(C)CCOC(O)(c2ccc(-c3ccc(C4(O)C[N+](C)(C)CCO4)cc3)cc2)C1 (stereo unspecified) [Hemicholinium bromide],0.227 ± 0.013,0.352 ± 0.026,0.281 ± 0.069,,0.403 ± 0.0081,0.397 ± 0.015,,,,,,0.21 ± 0.012,0.217 ± 0.021
C[C@]12Cc3c[nH]nc3C[C@@H]1CC[C@@H]1[C@@H]2CC[C@@]2(C)[C@H]1CC[C@]2(C)O [Stanozolol],0.184 ± 0.0086,0.157 ± 0.011,0.271 ± 0.051,,0.409 ± 0.0083,0.278 ± 0.018,,,,,,0.219 ± 0.018,0.193 ± 0.0045
O=[N+]([O-])O[C@@H]1CO[C@H]2[C@@H]1OC[C@@H]2O [Isosorbide mononitrate],0.24 ± 0.0084,0.255 ± 0.084,0.345 ± 0.017,,0.4231 ± 0.0041,0.324 ± 0.012,0.292 ± 0.0083,0.261 ± 0.018,0.198 ± 0.035,0.209 ± 0.018,0.136 ± 0.0044,,
"CNCC(O)c1ccc(O)cc1 (racemic) [(+,-)-Synephrine]",0.239 ± 0.0073,0.222 ± 0.018,0.322 ± 0.076,,0.4195 ± 0.0029,0.325 ± 0.027,,,,,,0.227 ± 0.021,0.232 ± 0.042
CC(=O)O[C@H]1C[C@@H]2CC[C@@H]3[C@H](CC[C@@]4(C)[C@H]3C[C@H]([N+]3(C)CCCCC3)[C@@H]4OC(C)=O)[C@@]2(C)C[C@@H]1[N+]1(C)CCCCC1 [Pancuronium bromide],0.232 ± 0.0035,0.242 ± 0.064,0.407 ± 0.014,,0.421 ± 0.026,0.349 ± 0.019,,,,,,0.191 ± 0.026,0.203 ± 0.055
OC(c1ccccc1)(c1ccccc1)C1CCNCC1 [Azacyclonol],0.222 ± 0.014,0.296 ± 0.07,0.442 ± 0.019,,0.412 ± 0.011,0.333 ± 0.035,,,,,,,
NCCc1c[nH]c2ccc(O)cc12 [Serotonin hydrochloride],0.231 ± 0.013,0.361 ± 0.022,0.405 ± 0.091,,0.407 ± 0.02,0.338 ± 0.054,,,,,,,
CN1C[C@H](C(=O)N[C@]2(C)O[C@@]3(O)[C@@H]4CCCN4C(=O)[C@H](Cc4ccccc4)N3C2=O)C[C@@H]2c3cccc4[nH]cc(c34)C[C@H]21 [Dihydroergotamine tartrate],0.0782 ± 0.0015,0.116 ± 0.013,0.123 ± 0.0052,,0.282 ± 0.043,0.0688 ± 0.0007,0.0712 ± 0.0052,0.0692 ± 0.001,0.0715 ± 0.0021,0.0579 ± 0.0025,0.082 ± 0.0022,,
C#C[C@]1(O)CC[C@H]2[C@@H]3CCC4=CC(=O)CC[C@]4(C)[C@H]3CC[C@@]21C [Ethisterone],0.237 ± 0.0043,0.344 ± 0.057,0.41 ± 0.063,,0.408 ± 0.0092,0.39 ± 0.055,,,,,,0.179 ± 0.0098,0.219 ± 0.02
C[C@]12CC[C@H](O)C[C@H]1CC[C@@H]1[C@@H]2C[C@@H](O)[C@]2(C)[C@@H](C3=CC(=O)OC3)CC[C@]12O [Digoxigenin],0.228 ± 0.005,0.262 ± 0.025,0.458 ± 0.024,,0.408 ± 0.02,0.331 ± 0.011,0.299 ± 0.018,0.257 ± 0.0041,0.201 ± 0.016,0.17 ± 0.0032,0.14 ± 0.0016,,
CC(Cc1ccc(O)cc1)NCC(O)c1cc(O)cc(O)c1 (stereo unspecified) [Fenoterol hydrobromide],0.241 ± 0.0046,0.298 ± 0.046,0.419 ± 0.025,,0.406 ± 0.011,0.344 ± 0.0099,0.283 ± 0.02,0.266 ± 0.0076,0.184 ± 0.0055,0.19 ± 0.0033,0.143 ± 0.0091,,
C[C@@H]1O[C@@H](O[C@@H]2C=C3CC[C@@H]4[C@H](CC[C@]5(C)[C@@H](c6ccc(=O)oc6)CC[C@]45O)[C@@]3(C)CC2)[C@H](O)[C@H](O)[C@H]1O [Proscillaridin A],0.182 ± 0.0085,0.117 ± 0.0017,0.234 ± 0.021,,0.405 ± 0.009,0.267 ± 0.0065,,,,,,0.163 ± 0.004,0.173 ± 0.019
CCN[C@@H](C)Cc1cccc(C(F)(F)F)c1 [Dexfenfluramine hydrochloride],0.23 ± 0.013,0.235 ± 0.033,0.335 ± 0.083,,0.412 ± 0.0093,0.351 ± 0.026,0.315 ± 0.0066,0.261 ± 0.0059,0.232 ± 0.027,0.174 ± 0.0053,0.158 ± 0.0058,,
C[C@@H]1C[C@@H]([C@H](O)CC2CC(=O)NC(=O)C2)C(=O)[C@@H](C)C1 [Cycloheximide],0.25 ± 0.014,0.469 ± 0.0092,0.443 ± 0.042,0.529 ± 0.06,0.394 ± 0.033,0.33 ± 0.013,,,,,,,
